Screens (PubChem BioAssay)
Only some compounds are listed: those with a hit (about 1.2% of all), similar ones and a draw of the others.
RGS8-Gao reg – modulates binding of RGS8 to human Galphao; P09471; multiplexed bead flow cytometry; actives lie on both sides; response (percent of control binding), % at 10 µM; hit rate 0.34% among 220,000; AID 1423; in the data active = response below about 60% or above about 140%; inactive = in between;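 note: Galphao activated as the GDP aluminium fluoride complex binding bead-coupled RGS8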
Target sequence (P09471 whole entry, looked up): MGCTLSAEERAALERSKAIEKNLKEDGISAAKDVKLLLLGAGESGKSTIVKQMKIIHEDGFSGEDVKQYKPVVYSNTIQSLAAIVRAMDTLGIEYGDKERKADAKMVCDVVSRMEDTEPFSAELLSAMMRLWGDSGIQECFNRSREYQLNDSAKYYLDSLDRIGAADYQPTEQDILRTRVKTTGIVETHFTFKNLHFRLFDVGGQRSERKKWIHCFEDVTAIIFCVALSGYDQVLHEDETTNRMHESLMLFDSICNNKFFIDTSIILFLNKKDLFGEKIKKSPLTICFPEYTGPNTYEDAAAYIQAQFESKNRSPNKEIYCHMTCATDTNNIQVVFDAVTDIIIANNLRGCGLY
RGS16-Gao HTS – RGS16-Galphao interaction regulator (human). O15492+P09471. bead-based flow cytometry RGS16-Galphao binding, fluorescence; actives lie on both sides. binding response (% of control), % at 10 µM. hit rate 0.38% among 220,000;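 note: Galphao activated by GDP with aluminum fluoride before binding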
Target sequence (O15492 whole entry, looked up): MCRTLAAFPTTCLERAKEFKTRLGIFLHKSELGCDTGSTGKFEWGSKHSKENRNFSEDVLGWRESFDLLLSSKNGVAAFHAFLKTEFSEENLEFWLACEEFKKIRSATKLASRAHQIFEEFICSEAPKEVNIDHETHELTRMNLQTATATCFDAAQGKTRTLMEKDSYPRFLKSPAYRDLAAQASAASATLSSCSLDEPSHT
Target sequence (P09471 whole entry, looked up): as the sequence (P09471 whole entry, looked up) above
GSH fluor – GSH bead compound fluorescence profile. GSH beads flow cytometry, compound fluorescence 488/530 nm; stronger effect = higher value. fluorescence (KMESF) at 10 µM. hit rate 0.25% among 190,000; in the data active = fluorescence above about 89;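 note: glutathione beads carrying GST-tagged Bcl family fusion proteins plus one bare bead set; values are compound well signal with DMSO vehicle wells as background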
Avidin fluor – compound fluoresces at 488/530 nm on avidin beads. compound fluorescence 488/530 nm, flow cytometry; stronger effect = higher value. hit rate 0.38% among 220,000. fluorescence (KMESF) at 10 µM; in the data active = fluorescence above about 47
RGS7-Gao reg – modulates binding of RGS7 to human Galphao | binding response (% of control), % at 10 µM | Multiplexed bead flow cytometry; actives lie on both sides | AID 1439 | P09471 | hit rate 0.35% among 220,000; in the data active = binding response below about 49% or above about 150%; inconclusive = no clear call, values can overlap the other calls; inactive = in between;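 note: fluorescent Galphao held in activated GDP-AlF4 state binding bead-coupled RGS7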
RGS4-Gao reg – modulates binding of RGS4 to human Galphao. P09471. binding response (% of control), % at 10 µM. Multiplexed bead flow cytometry; actives lie on both sides. hit rate 0.33% among 220,000; in the data active = binding response below about 49% or above about 150%; inactive = in between;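 note: fluorescent Galphao activated with aluminum fluoride binding bead-coupled RGS4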
RGS4-Gao HTS – RGS4-Galphao interaction regulator (human) | RGS4–Galpha-o binding response, % at 10 µM | shares compounds with RGS16-Gao HTS | hit rate 99% among 1,600 | multiplexed bead flow cytometry, RGS–Galpha-o binding | AID 1504;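 note: fluorescently labeled Galpha-o bound to GDP with aluminium fluoride binding biotinylated RGS beads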
Avidin counter – counter-screen: compounds disrupting biotin binding to avidin beads | shares compounds with RGS16-Gao HTS | streptavidin beads, fluorescein-biotin binding, flow cytometry | inhibition, % at 10 µM | 1,700 tested, under 10 active | AID 1783;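 active = inhibition above 50%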;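 note: median green fluorescence of gated singlet beads compared with DMSO control wells; 0% = DMSO wells and 100% = complete loss of bead fluorescence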
RGS8-Gao single – RGS8-Galphao interaction regulation, single point confirmation | hit rate 3% among 1,700 | shares compounds with RGS16-Gao HTS | bead-based flow cytometry RGS8-Galphao binding, fluorescence; actives lie on both sides | AID 1836 | binding response (% of control), % at 10 µM; in the data active = binding response below about 72% or above about 130%; inactive = in between;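 note: Galphao activated as GDP AlF4 complex before binding bead RGS8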
RGS7-Gao single – confirmation of regulators of human RGS7-Galphao interaction; shares compounds with RGS16-Gao HTS; bead-based flow cytometry RGS7-Galphao binding; actives lie on both sides; response (percent of control binding), % at 10 µM; hit rate 7.8% among 1,700; AID 1837; in the data active = response below about 75% or above about 130%; inactive = in between;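 note: fluorescent Galphao activated with GDP and aluminum fluoride binding bead-coupled RGS7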
RGS16-Gao single – confirmation of regulators of human RGS16-Galphao interaction; response (% of control binding), % at 10 µM; bead-based flow cytometry, RGS16-Galphao binding; actives lie on both sides; hit rate 4% among 1,700; shares compounds with RGS16-Gao HTS; in the data active = response below about 74% or above about 130%; inactive = in between;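 note: Galphao activated as the GDP aluminium fluoride complex binding bead-coupled RGS16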
RGS4-Gao confirm – RGS4-Galphao interaction regulation, single point confirmation. binding response (% of control), % at 10 µM. hit rate 4% among 1,700. shares compounds with RGS16-Gao HTS. RGS4-Galphao binding, multiplexed bead flow cytometry; actives lie on both sides; in the data active = binding response below about 74% or above about 130%; inactive = in between
RGS19-Gao conf – confirmation of regulators of human RGS19-Galphao interaction; AID 1841; shares compounds with RGS16-Gao HTS; bead-based flow cytometry RGS19-Galphao binding; actives lie on both sides; response (percent of control binding), % at 10 µM; hit rate 5% among 1,700; in the data active = response below about 50% or above about 160%; inactive = in between;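 note: 100% = no compound control and 0% = blank background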
The depositor's hits bear a star; [ ] = remark or other dose. Unless noted, the rule behind the calls is not given here.

`COc1ccc(N=C(C)C2=C(O)c3ccccc3C2=O)cc1` gave RGS8-Gao reg 100, RGS16-Gao HTS 94, GSH fluor 9, Avidin fluor 12, RGS7-Gao reg 104 and RGS4-Gao reg 102.
Screening Cn1c(SCC(N)=O)nnc1-c1ccccc1 returned RGS8-Gao reg 105, RGS16-Gao HTS 115, GSH fluor 49, Avidin fluor 14, RGS7-Gao reg 106 and RGS4-Gao reg 107.
For Cn1ncc2c(O/N=C(\N)c3ccc(C(F)(F)F)cc3)ncnc21 the results were RGS8-Gao reg 98, RGS16-Gao HTS 94, Avidin fluor 8, RGS7-Gao reg inconclusive and RGS4-Gao reg 91.
Screening Cc1cccc(OCC(=O)N2CCOCC2)c1 returned RGS8-Gao reg 97, RGS16-Gao HTS 123, GSH fluor 11, Avidin fluor 277*, RGS7-Gao reg 271*[activator], RGS4-Gao reg 160*[activator], Avidin counter 0, RGS8-Gao single 101, RGS7-Gao single 95, RGS16-Gao single 103, RGS4-Gao confirm 101 and RGS19-Gao conf 101.
O=C(NCC1CCCO1)C(c1cccs1)N(Cc1ccccc1Cl)C(=O)c1ccc(-c2ccccc2)[nH]1 (stereo unspecified) was read as RGS8-Gao reg 119, RGS16-Gao HTS 178*[activator], GSH fluor 7, Avidin fluor 14, RGS7-Gao reg 87, RGS4-Gao reg 99, RGS4-Gao HTS 99*, Avidin counter 2, RGS8-Gao single 101, RGS7-Gao single 98, RGS16-Gao single 102, RGS4-Gao confirm 99 and RGS19-Gao conf 92.
CC1CCN(C(=O)c2ccc(NS(C)(=O)=O)cc2)CC1 was read as GSH fluor 48, Avidin counter 1, RGS8-Gao single 101, RGS7-Gao single 104, RGS16-Gao single 101, RGS4-Gao confirm 102 and RGS19-Gao conf 88.
For CC(C)(CO)NCC(=O)Nc1cc(C(F)(F)F)cc(NC(=O)CNC(C)(C)CO)c1Cl the results were RGS8-Gao reg 102, RGS16-Gao HTS 109, GSH fluor 6, Avidin fluor 14, RGS7-Gao reg 101 and RGS4-Gao reg 102.
`O=C(O)CC1(CC(=O)NCc2cc(F)cc3c2OCOC3)CCCCC1` gave RGS8-Gao reg 129, RGS16-Gao HTS 151, Avidin fluor 8, RGS7-Gao reg inconclusive, RGS4-Gao reg 157*[activator], Avidin counter -2, RGS8-Gao single 98, RGS7-Gao single 101, RGS16-Gao single 94, RGS4-Gao confirm 94 and RGS19-Gao conf 90.
CCCN1CN(c2ccccc2)C(=S)N(c2ccccc2)C1 was read as RGS8-Gao reg 136, RGS16-Gao HTS 169, Avidin fluor 3, RGS7-Gao reg inconclusive, RGS4-Gao reg 195*[activator], Avidin counter 0, RGS8-Gao single 101, RGS7-Gao single 99, RGS16-Gao single 100, RGS4-Gao confirm 100 and RGS19-Gao conf 104.
For Cc1c(Br)c(C(F)(F)F)nn1CC(=O)NCc1ccccc1 the results were RGS8-Gao reg 127, RGS16-Gao HTS 203*[activator], GSH fluor 19, Avidin fluor 13, RGS7-Gao reg 110, RGS4-Gao reg 109, RGS4-Gao HTS 109*, Avidin counter -1, RGS8-Gao single 102, RGS7-Gao single 101, RGS16-Gao single 102, RGS4-Gao confirm 102 and RGS19-Gao conf 90.
`COc1ccc(-c2nnc(N(C)C(=O)C3CCCO3)s2)cc1` (stereo unspecified) gave RGS8-Gao reg 104, RGS16-Gao HTS 111, GSH fluor 22, Avidin fluor 20, RGS7-Gao reg 104 and RGS4-Gao reg 104.
Cc1cc(C)c(-c2cc(NC(=O)CSc3n[nH]c(N)n3)n(-c3ccccc3)n2)cc1C was read as RGS8-Gao reg 6.7*, RGS16-Gao HTS -38*, GSH fluor 33, Avidin fluor -5, RGS7-Gao reg -16*, RGS4-Gao reg -44*, Avidin counter 0, RGS8-Gao single 100, RGS7-Gao single 106, RGS16-Gao single 102, RGS4-Gao confirm 103 and RGS19-Gao conf 106.
For CC(NC(=O)Cc1cccs1)C(c1cccs1)N1CCOCC1 (stereo unspecified) the results were RGS8-Gao reg 45*, RGS16-Gao HTS 7.5*, GSH fluor 37, Avidin fluor 2, RGS7-Gao reg 45*, RGS4-Gao reg 39*, Avidin counter 1, RGS8-Gao single 111, RGS7-Gao single 119, RGS16-Gao single 110, RGS4-Gao confirm 114 and RGS19-Gao conf 105.
Screening CCN(CC)CCCNC(=O)C1c2ccccc2C(=O)N(CCOC)C1c1ccc(F)cc1 (stereo unspecified) returned RGS8-Gao reg 100, RGS16-Gao HTS 101, GSH fluor 15, Avidin fluor 9, RGS7-Gao reg inconclusive and RGS4-Gao reg 102.
For O=C(Nc1ccccn1)NC1CCS(=O)(=O)C1 (stereo unspecified) the results were RGS8-Gao reg 80, RGS16-Gao HTS -92*, GSH fluor 16, Avidin fluor 9, RGS7-Gao reg 82, RGS4-Gao reg 76, RGS4-Gao HTS 76*, Avidin counter -1, RGS8-Gao single 101, RGS7-Gao single 98, RGS16-Gao single 102, RGS4-Gao confirm 101 and RGS19-Gao conf 103.
